Five molecules from PubChem BioAssay can be followed below.

Active and inactive are the calls of the source.

The nature of test [1]: compounds binding Alexa647 anti-His antibody – biochemical, small-molecule microarray, 635 nm fluorescence, artefact control for SMM control protein annotation, primary screen (AID 1128).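 Further: score merges feature fluorescence with signal-to-noise for each printed compound spot.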 The following applies: higher = more signal.
The subject of test [2] is Human papillomavirus type 1a E7 protein (residues 1-88). Kind of test: HPV1a E7 small-molecule binders, primary screen, biochemical, small-molecule microarray, residues 1-88, 635 nm (AID 1129). The conditions noted are these: small-molecule microarray binding, fluorescence 635 nm; higher = more signal.
Test [3] has as its target Focal adhesion kinase 1 (Homo sapiens) (UniProt Q05397). The experiment in a line: PTK2 protein binding on printed compound slides – biochemical, small-molecule microarray, 635/667 nm fluorescence, BSA, DTT, primary screen (AID 1130).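 Further: composite of spot emission at 667 nm and signal to noise over triplicate slides.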 The conditions noted are these: 635 nm fluorescence, higher = more signal.
Test [4] relates to Fibrinogen (Alexa647-labelled). The experiment in a line: Alexa647-fibrinogen binding to printed small molecules – biochemical, small-molecule microarray, 635/667 nm fluorescence, artefact control for SMM control-protein annotation, profiling panel (AID 1131).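 Further: z-score merges 667 nm fluorescence with per-spot signal-to-noise over triplicate slides.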 The conditions noted are these: fibrinogen-A647 binding fluorescence, higher = more signal.
In test [5] the target is Follistatin (Homo sapiens) (UniProt P19883). Kind of test: FST protein binding to printed compounds – biochemical, small-molecule microarray, 635/667 nm fluorescence, primary screen (AID 1132). The following applies: 635 nm fluorescence, higher = more signal.
The target of test [6] is Fibroblast growth factor 2 (Homo sapiens) (UniProt P09038). Kind of test: basic fibroblast growth factor binding to printed compounds – biochemical, small-molecule microarray, 635/667 nm fluorescence, primary screen (AID 1133). The conditions noted are these: FGF2, fluorescence 635/667, higher = more signal.
A short description of test [7]: JC-1 mitochondrial potential readout, lung cancer cells – cell-based, A549, JC-1 fluorescence, basal, 24 h, 100 nL, profiling panel (AID 1138).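 Further: A549 lung adenocarcinoma cells under basal conditions with no added stimulus; test concentration not given here.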 The following applies: higher = more signal.
A further test concerns Lefty1. Kind of test: Lefty1 protein binding to printed compounds – biochemical, small-molecule microarray, 635/667 nm fluorescence, primary screen (AID 1139). The conditions noted are these: fluorescence 635/667, higher = more signal.
Test [8] has as its system wheat germ agglutinin (Triticum aestivum), Alexa647-labelled. Kind of test: Alexa647-WGA lectin binding to printed small molecules – biochemical, small-molecule microarray, 635/667 nm fluorescence, artefact control for SMM control-protein annotation, profiling panel (AID 1140).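 Further: score merges 667 nm feature emission with signal to noise over triplicate slides.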 The conditions noted are these: WGA-A647 binding, 635 nm fluorescence, higher = more signal.
Test [9] addresses Luciferin 4-monooxygenase (Photinus pyralis) (UniProt P08659). The experiment in a line: inhibition of purified Photinus pyralis luciferase – biochemical, luminescence, purified enzyme, 2006 set, primary screen (AID 1141).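 Further: cell-free assay with purified firefly luciferase at 100 ng per well in PBS; test concentration not given here.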 The following applies: purified firefly luciferase, SteadyGlo luminescence, 30 min; higher = more signal, called active from +8 up or from −8 down.
The subject of test [10] is Wnt5a (protein binding on small-molecule microarray). The experiment in a line: small molecules binding Wnt5a protein – biophysical, small-molecule microarray, 635/667 nm fluorescence, primary screen (AID 1142).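 Further: fluorescence read at 667 nm with signal to noise per printed feature.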 The conditions noted are these: 635 nm fluorescence, higher = more signal.
A short description of test [11]: ATP-based viability of Huh7 replicon cells – cell-based, CellTiter-Glo luminescence, basal, 48 h, cytotoxicity control for HCV replication inhibitor project, primary screen (AID 1143).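 Further: Huh7 hepatoma cells carrying a hepatitis C replication reporter with no stimulus; test concentration not given here.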 The conditions noted are these: higher = more signal, called active from +8 up or from −8 down. Background: Replicon systems follow genome replication, usually without infectious particles.

Test [12] is described as follows: basal CRE-LacZ reporter activity in PC12 – cell-based, unstimulated, primary screen (AID 1145). The following applies: no forskolin, luminescence, 4.5 h, higher = more signal, called active from +8 up or from −8 down.
Test [13] is described as follows: forskolin-driven CRE-LacZ activity in PC12 – cell-based, CRE-LacZ reporter, forskolin-stimulated, primary screen (AID 1146).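 Further: PC12 cells with 6xCRE LacZ reporter stimulated by forskolin 10 µM; beta-galactosidase reporter signal reflecting CREB driven transcription.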 The following applies: luminescence, 4.5 h, higher = more signal, called active from +8 up or from −8 down.
In test [14] the target is Streptavidin (Streptomyces avidinii) (UniProt P22629). The experiment in a line: compounds binding control protein streptavidin – biophysical, small-molecule microarray, 635/667 nm fluorescence, artefact control for SMM compound annotation, primary screen (AID 1147).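 Further: signal reflects streptavidin binding to arrayed compounds as a control protein.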 The conditions noted are these: higher = more signal.
Test [15] in a line: probe aInhba binding on compound microarray – biochemical, small-molecule microarray, 635/667 nm fluorescence, primary screen (AID 1148).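 Further: score merges 667nm spot fluorescence with signal-to-noise for antibody binding to printed compounds.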 The following applies: higher = more signal.
In test [16] the target is Torsin-1A (Homo sapiens) (UniProt O14656). The experiment in a line: TOR1A wild-type binding on microarray – cell lysate, small-molecule microarray, lysate, 635/667 nm, primary screen (AID 1149). The conditions noted are these: COS7 hTOR1A-WT lysate, 635 nm fluorescence, higher = more signal.
For test [17] the target is unchanged. Kind of test: torsin A mutant lysate binding on microarrays – cell lysate, small-molecule microarray, COS7 lysate, 635/667 nm fluorescence, primary screen (AID 1150).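 Further: score pools 667 nm emission and signal to noise measuring lysate protein binding.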 The conditions noted are these: COS7 hTOR1A mutant lysate, 635 nm fluorescence, higher = more signal.
The subject of test [18] is Sonic hedgehog protein (Shh). Kind of test: Sonic hedgehog microarray binding compounds – biochemical, small-molecule microarray, 635/667 nm fluorescence, primary screen (AID 1151).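 Further: Shh protein binding to compounds spotted on small-molecule microarray slides; score combines spot fluorescence intensity with signal-to-noise across triplicate slides.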 The following applies: 635 nm fluorescence, higher = more signal.

Sequence of Luciferin 4-monooxygenase (Photinus pyralis) (P08659 whole entry, looked up): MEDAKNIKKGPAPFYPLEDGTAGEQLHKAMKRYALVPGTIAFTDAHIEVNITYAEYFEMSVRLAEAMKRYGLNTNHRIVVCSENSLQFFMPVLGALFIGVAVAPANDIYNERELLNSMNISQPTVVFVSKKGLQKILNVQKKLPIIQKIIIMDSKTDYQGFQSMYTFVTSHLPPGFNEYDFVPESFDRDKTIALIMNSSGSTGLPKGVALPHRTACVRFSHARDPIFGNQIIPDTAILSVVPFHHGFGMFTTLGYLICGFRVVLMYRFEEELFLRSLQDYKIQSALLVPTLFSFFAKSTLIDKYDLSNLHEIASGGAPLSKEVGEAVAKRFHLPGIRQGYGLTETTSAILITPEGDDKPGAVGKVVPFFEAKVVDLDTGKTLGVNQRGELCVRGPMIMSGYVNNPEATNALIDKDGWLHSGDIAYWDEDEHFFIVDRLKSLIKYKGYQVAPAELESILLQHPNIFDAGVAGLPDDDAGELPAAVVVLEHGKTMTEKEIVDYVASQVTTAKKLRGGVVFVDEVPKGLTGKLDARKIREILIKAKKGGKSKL
Sequence of Fibroblast growth factor 2 (Homo sapiens) (P09038 whole entry, looked up): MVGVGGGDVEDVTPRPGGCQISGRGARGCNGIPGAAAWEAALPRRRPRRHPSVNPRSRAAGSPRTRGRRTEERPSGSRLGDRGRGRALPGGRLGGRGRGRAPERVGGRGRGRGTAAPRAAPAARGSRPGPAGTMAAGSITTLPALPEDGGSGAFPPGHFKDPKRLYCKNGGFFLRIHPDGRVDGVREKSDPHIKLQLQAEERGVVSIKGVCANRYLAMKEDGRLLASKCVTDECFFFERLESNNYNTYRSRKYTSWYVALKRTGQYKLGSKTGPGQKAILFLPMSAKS
Sequence of Focal adhesion kinase 1 (Homo sapiens) (Q05397 whole entry, looked up): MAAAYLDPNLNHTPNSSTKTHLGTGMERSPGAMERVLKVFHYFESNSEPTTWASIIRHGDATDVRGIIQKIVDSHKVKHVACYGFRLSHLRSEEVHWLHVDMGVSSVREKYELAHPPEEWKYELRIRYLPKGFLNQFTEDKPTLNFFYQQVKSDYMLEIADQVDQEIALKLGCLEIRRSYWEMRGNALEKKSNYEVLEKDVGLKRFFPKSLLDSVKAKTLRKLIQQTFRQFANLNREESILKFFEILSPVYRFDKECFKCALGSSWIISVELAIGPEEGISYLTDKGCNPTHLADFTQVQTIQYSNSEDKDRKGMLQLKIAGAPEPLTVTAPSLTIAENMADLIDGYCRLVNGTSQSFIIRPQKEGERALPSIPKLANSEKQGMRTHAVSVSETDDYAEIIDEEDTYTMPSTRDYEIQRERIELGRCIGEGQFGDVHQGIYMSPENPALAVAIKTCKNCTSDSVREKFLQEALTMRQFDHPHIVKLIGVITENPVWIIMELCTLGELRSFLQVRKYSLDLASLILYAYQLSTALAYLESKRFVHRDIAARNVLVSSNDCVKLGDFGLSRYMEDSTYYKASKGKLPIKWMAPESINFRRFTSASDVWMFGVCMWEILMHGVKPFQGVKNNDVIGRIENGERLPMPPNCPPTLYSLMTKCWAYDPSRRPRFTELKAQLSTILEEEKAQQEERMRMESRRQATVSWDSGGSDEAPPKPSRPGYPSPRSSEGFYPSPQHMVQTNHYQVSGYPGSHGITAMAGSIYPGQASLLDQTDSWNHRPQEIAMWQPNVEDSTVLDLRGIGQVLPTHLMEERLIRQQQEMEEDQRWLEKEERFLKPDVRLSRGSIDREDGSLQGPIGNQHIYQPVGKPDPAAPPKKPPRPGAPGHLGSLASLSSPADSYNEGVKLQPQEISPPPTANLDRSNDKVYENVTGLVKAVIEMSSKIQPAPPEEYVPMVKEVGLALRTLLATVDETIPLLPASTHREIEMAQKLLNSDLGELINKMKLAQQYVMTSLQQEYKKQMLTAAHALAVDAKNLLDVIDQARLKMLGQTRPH
Sequence of Follistatin (Homo sapiens) (P19883 whole entry, looked up): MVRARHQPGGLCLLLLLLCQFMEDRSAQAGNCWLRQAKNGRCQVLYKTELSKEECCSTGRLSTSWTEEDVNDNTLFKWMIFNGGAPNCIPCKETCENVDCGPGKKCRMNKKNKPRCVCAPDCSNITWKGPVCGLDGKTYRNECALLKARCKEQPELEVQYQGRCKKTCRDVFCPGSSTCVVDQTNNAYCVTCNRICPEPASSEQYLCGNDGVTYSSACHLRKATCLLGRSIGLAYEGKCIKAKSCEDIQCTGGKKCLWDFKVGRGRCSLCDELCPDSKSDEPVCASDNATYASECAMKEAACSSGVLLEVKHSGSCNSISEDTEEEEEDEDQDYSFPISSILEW
Sequence of Streptavidin (Streptomyces avidinii) (P22629 whole entry, looked up): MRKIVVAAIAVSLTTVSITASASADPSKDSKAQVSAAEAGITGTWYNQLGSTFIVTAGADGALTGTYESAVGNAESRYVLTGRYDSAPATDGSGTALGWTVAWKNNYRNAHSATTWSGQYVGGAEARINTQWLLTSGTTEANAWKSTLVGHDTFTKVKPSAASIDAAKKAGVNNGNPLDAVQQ
Sequence of Torsin-1A (Homo sapiens) (O14656 whole entry, looked up): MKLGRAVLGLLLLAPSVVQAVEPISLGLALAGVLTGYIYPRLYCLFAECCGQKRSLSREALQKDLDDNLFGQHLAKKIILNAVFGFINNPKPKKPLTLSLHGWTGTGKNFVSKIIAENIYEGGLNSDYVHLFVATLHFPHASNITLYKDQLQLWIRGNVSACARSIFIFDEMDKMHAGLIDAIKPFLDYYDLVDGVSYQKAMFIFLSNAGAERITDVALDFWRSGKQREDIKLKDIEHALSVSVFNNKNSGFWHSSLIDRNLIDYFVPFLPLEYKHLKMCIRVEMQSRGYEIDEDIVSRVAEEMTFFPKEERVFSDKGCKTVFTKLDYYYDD

As to `COCC(=C=CC[C@H](O)c1ccc(OCCO)cc1)C[C@H](O)c1ccccn1`, the composite z-score is -0.0301 in [1]; 0.401 in test [2]; -0.389 in test [3]; -0.263 in [4]; 0.193 in test [5]; 0.0116 in [6]. Moreover, the composite z-score is 0.233 in the test on Lefty1; -0.32 in [8]; -0.0253 in test [10]; -0.65 in test [14]; -0.018 in test [15]; -0.353 with Torsin-1A (Homo sapiens) [16]. Besides, the values for the composite z-score (with Torsin-1A (Homo sapiens) [17]; in test [18]) were 0.904 and 1.05, respectively. Moreover, the z-score in [7] is 1.92; in test [9], -2.45 (inactive); in test [11], -0.23 (inactive); in [12], 3.18 (inactive); in test [13] it was -1.44 (inactive).

For `C=CC[C@]1(C(=O)NCC(O)CO)N=C(c2ccc(OCCCO)cc2)O[C@H]1c1ccccc1` (stereo not given in full), the composite z-score is 0.307 in test [1]; 0.904 in test [2]; 0.12 in [3]; 0.106 in test [4]; -0.307 in test [5]; -0.651 in test [6]. Also, the composite z-score with Lefty1 was -1.51; in test [8], 0.587; in [10], 0.621; in test [14], 0.0012; in test [15], -0.146; with Torsin-1A (Homo sapiens) [16], 2.71. Further, the composite z-score was 3.09 with Torsin-1A (Homo sapiens) [17] and -0.559 in [18]. Besides, the z-score in test [7] is 0.985; in test [9] it was -0.428 (inactive); in [11], -0.371 (inactive); in test [12] it was 1.37 (inactive); in [13], -0.804 (inactive).

Consider `CO[C@H]1COC(=O)[C@@H](OCc2ccccc2)C=C[C@H](C)[C@@H](OC)COC(=O)[C@H](OCc2ccccc2)C=C[C@@H]1C`, for which the composite z-score was -0.12 in test [1]; -0.0882 in [2]; 0.104 in [3]; -0.305 in test [4]; 0.266 in test [5]; 0.552 in test [6]. Further, the composite z-score is 0.67 in the test on Lefty1; -0.244 in test [8]; -0.115 in test [10]; -0.0864 in test [14]; -0.0695 in [15]; 0.593 in the test with Torsin-1A (Homo sapiens) [16]. Moreover, the composite z-score in the test with Torsin-1A (Homo sapiens) [17] was 0.128; in test [18], 0.537. For the same molecule, the z-score is 1.99 in test [7]; -1.99 (inactive) in [9]; -2.26 (inactive) in test [11]; 1.16 (inactive) in [12]; -0.672 (inactive) in [13].

As to `CCN1C(C)=C(C(=O)OC)[C@@H](c2ccccc2)N2C(=O)[C@@]3(C(=O)OC)O[C@@]12[C@@H]1C(=O)N(C)C(=O)[C@@H]13`, the composite z-score in test [1] is 1.65; in [2], 0.812; in [3], -0.23; in test [4], 0.819; in [5], 0.968; in [6] it was 0.916. Besides, the composite z-score in the test with Lefty1 was 0.819; in [8] it was 1.12; in test [10], 0.601; in test [14] it was 0.233; in test [15], -0.157; with Torsin-1A (Homo sapiens) [16], 0.587. Moreover, the values for the composite z-score (with Torsin-1A (Homo sapiens) [17]; in [18]) were 0.368 and 0.971, respectively. Also, the z-score in [7] is 0.842; in [9], -0.701 (inactive); in test [11], -0.674 (inactive); in test [12], 0.922 (inactive); in test [13], -1.21 (inactive).

Take `O=C1c2ccccc2[C@](Cc2ccccc2I)(C(=O)NCC(F)(F)F)[C@H](c2ccc(CO)cc2)N1Cc1ccccc1C(F)(F)F`: the composite z-score in test [1] is 0.722; in test [2], 1.22; in test [3], 0.857; in test [4], 0.351; in [5], 0.678; in test [6], 0.381. Moreover, the composite z-score with Lefty1 was 0.108; in [8], 0.479; in [10], 0.12; in test [14] it was 0.59; in test [15] it was -0.268; in the test with Torsin-1A (Homo sapiens) [16], 0.305. The composite z-score was 0.245 with Torsin-1A (Homo sapiens) [17] and 0.137 in test [18]. Further, the z-score was 1.67 in [7]; -0.956 (inactive) in test [9]; -0.254 (inactive) in test [11]; -0.438 (inactive) in [12]; -0.112 (inactive) in test [13].
